Screening results from PubChem.
Compounds with a hit are over-represented: about 28% of the library has one in this group of screens.
CYP2C19 activ: cytochrome P450 2C19 (human) activation; recombinant CYP2C19, luciferin-H EGE luminescence; hits give high values; 0 = fully inhibited enzyme, 1 = untreated enzyme; activation factor at 5 µM; 96,000 tested, under 10 active; AID 1025;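 active = activation factor of at least 2 at 5 µM in the primary screen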;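 also: 0 = wells with 2.5 mM tranylcypromine and 1 = vehicle-only wells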
CYP2C9 activ: activators of human CYP2C9; AID 1024; activation factor at 5 µM; recombinant CYP2C9, luciferin-H conversion, luminescence; hits give high values; factor 1 = untreated enzyme, 0 = blocked; P11712; actives 1.4% (n = 96,000);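 active = activation factor of 2 or more for CYP2C9 at a 5 µM dose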;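 also: 0 = sulfaphenazole-blocked wells and 1 = vehicle-only wells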
Target sequence (P11712 whole entry, looked up): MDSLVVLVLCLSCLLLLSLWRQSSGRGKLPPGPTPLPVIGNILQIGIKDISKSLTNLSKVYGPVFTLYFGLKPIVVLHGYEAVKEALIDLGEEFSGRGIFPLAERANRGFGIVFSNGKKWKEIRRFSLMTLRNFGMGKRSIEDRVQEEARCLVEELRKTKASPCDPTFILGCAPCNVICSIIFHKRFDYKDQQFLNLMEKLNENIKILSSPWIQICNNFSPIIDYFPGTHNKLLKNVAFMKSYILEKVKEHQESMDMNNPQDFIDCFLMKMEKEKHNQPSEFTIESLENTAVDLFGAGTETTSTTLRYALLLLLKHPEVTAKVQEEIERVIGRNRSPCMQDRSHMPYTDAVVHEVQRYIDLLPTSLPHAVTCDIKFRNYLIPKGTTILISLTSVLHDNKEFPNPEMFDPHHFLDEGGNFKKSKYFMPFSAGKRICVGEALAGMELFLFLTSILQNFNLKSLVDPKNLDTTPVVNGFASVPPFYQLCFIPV
CYP2C19 inhib: blocks human cytochrome P450 2C19; inhibition, % at 5 µM; CYP2C19 Supersomes, luciferin-H EGE luminescence, 30 min; actives 21% (n = 96,000); P33261;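 active = CYP2C19 inhibition above a set limit at 5 µM in the primary screen, cut at about 50% in these data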;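 also: plate controls were negative control wells for no effect and 2.5 mM tranylcypromine positive control for full effect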
CYP2C9 inhib: inhibitors of human CYP2C9 | P11712 | CYP2C9 Supersomes, luciferin-H conversion, luminescence | inhibition, % at 5 µM | actives 20% (n = 96,000) | AID 777;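 active = blocking of liver enzyme CYP2C9 beyond about 50% at 5 µM, limit read from the data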
Pyk2 oligo antag: blocks oligomerization of human Pyk2 in cells; actives 0.83% (n = 99,000); Q14289; z-score (the deposit names both 25 µM and 10 µM); Q293 cells, Pyk2 FERM NanoBiT luminescence; hits give low values;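 active = Z-score of -3 or lower, scaled per plate to the spread of control and sample wells; inactive = z-score above -3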;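 also: negative z-score means lost luminescence so less FERM oligomerization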
An asterisk follows results filed as active; x = not tested or not shown.

SMILES | CYP2C19 activ | CYP2C9 activ | CYP2C19 inhib | CYP2C9 inhib | Pyk2 oligo antag
CCOCCCNC(=O)C1CCN(S(=O)(=O)N2CC(C)CC(C)C2)CC1 (stereo unspecified) | 1 | 1 | -1 | -4 | 1.5
Cc1ccc(C(c2nnnn2Cc2cccs2)N2CCN(C(=O)c3ccco3)CC2)cc1 (stereo unspecified) | 0.3 | 0.5 | 71* | 48 | -1.2
COc1ccccc1-n1cnc2cc(NCc3ccco3)ccc21 | 0.1 | 2* | 93* | -101 | 0.16
Cc1nn(CCC#N)c(NC(=O)c2ccc(Cl)cc2Cl)c1P(=O)(Nc1ccc([N+](=O)[O-])cc1)N1CCOCC1 (stereo unspecified) | 1.1 | 0.9 | -6 | 11 | 0.85
O=C(CNC(=S)N(Cc1ccccc1F)C1CCCCC1)NC1CC1 | 0.7 | 0.9 | 33 | 6 | 1.4
Cc1ccc(C(=O)N/N=C\c2ccc[nH]2)cc1[N+](=O)[O-] | 0.9 | 1 | 6 | 2 | -0.72
CCOc1ccccc1CNc1nc2nc3c(c(=O)n2[nH]1)CCC3 | 1.1 | 0.6 | -8 | 43 | 0.51
COC(=O)c1ccc(NC(=O)CSc2nnc(CNc3ccc(F)cc3)n2C)cc1 | 0.8 | 0.6 | 15 | 40 | -0.07
CCOC(=O)CC(=O)CSc1[nH]c(=O)cc(C)c1C#N | 0.9 | 0.7 | 14 | 26 | -0.12
O=C(N/N=C/c1cccs1)C1COc2ccccc2O1 (stereo unspecified) | 0.2 | 0.6 | 82* | 45 | -0.8
CC(=O)Nc1ccc(S(=O)(=O)N2CCN(Cc3ccncc3)CC2)cc1 | 0.1 | 0.5 | 95* | 54* | -0.32
COc1cc(NC(=O)c2ccco2)ccc1NC(=O)C(C)C | 1.1 | 1 | -13 | -2 | 0.34
CC(C)CC(c1nnnn1Cc1cccs1)N1CCN(c2nc3ccccc3s2)CC1 (stereo unspecified) | x | x | x | x | -3.6*
COc1ccc(/C=C(/C#N)C(=O)Nc2cccc(C)c2C)cc1C(=O)O | 0.4 | 0.8 | 58* | 16 | -0.23
O=C(c1cc2ccccc2o1)c1cccs1 | 0.5 | 0.5 | 49 | 51* | -0.01
COCCNC(=O)C(c1cccs1)N(C(=O)Cn1nnc2ccccc21)c1ccc2c(c1)OCO2 (stereo unspecified) | 0.9 | 1 | 11 | 4 | -1.9
N#Cc1cc(C#N)c(N2CCN(c3ccccn3)CC2)nc1N | 0.3 | 0.6 | 65* | 44 | -0.65
CSc1ccccc1C(=O)Nc1ccc(C)c(C)c1 | 0.8 | 1.4 | 25 | -40 | 0.44
CCOC(=O)c1ccc(N2C(=O)c3n[nH]c(C)c3C2c2ccccn2)cc1 (stereo unspecified) | 0.6 | 0.3 | 42 | 69* | x
C=CCSc1nnc(CSc2nc3sc4c(c3c(=O)[nH]2)CCCC4)n1-c1ccccc1 | 0.6 | 0.3 | 37 | 67* | -0.33
COc1ccc(C(=O)Nc2nc3ccccc3[nH]2)cc1OC | x | x | x | x | 0.17
CCN(CC)C(c1ccc(F)cc1)c1nnnn1C1CCCCC1 (stereo unspecified) | 0.6 | 1 | 38 | -4 | 0.81
Nc1cc(=O)nc(SCC(=O)Nc2cccc3ccccc23)n1CCc1ccccc1 | 0.6 | 1.2 | 36 | -19 | 0.97
CC1=NC(=O)C(N=Nc2cccc(O)c2)N1c1ccccc1 (stereo unspecified) | 0.8 | 0.6 | 20 | 39 | -0.83
COC(=O)C1=C(N)Oc2cc(C)[nH]c(=O)c2C1c1ccncc1 (stereo unspecified) | 0.5 | 0.5 | 49 | 51* | 1.3
SMILES | CYP2C19 activ | CYP2C9 activ | CYP2C19 inhib | CYP2C9 inhib | Pyk2 oligo antag
CCOC(=O)c1nnn(-c2nonc2N)c1CN(CC)c1ccccc1 | 0 | 0.1 | 99* | 89* | -0.26
Cc1ccccc1N(CC(=O)NCCSC1CCCCC1)S(=O)(=O)c1ccccc1 | 0.8 | 0.4 | 17 | 58* | -1.3
O=C(COC(=O)c1ccccc1NC(=O)c1ccco1)NCCC1=CCCCC1 | 0.5 | 0.2 | 48 | 84* | -0.91
CCNC(=O)CSc1ncnc2sccc12 | 0.9 | 0.9 | 14 | 6 | 0.09
O=C(Oc1ccc(Br)cc1)c1cncc(Br)c1 | 1 | 1 | 3 | 4 | 0.32
Cc1cccc(N2CCN(S(=O)(=O)c3c(C)[nH]c(=O)[nH]c3=O)CC2)c1C | 0.5 | 0.9 | 50* | 7 | -0.88
O=C1c2ccccc2C(Nc2cccc(C(F)(F)F)c2)N1Cc1ccco1 (stereo unspecified) | 0.3 | 0.4 | 68* | 60* | -1.9
COC(=O)c1ccc(-c2ccco2)n1Cc1ccccc1Cl | 0.8 | 0.4 | 16 | 63* | -0.13
Cc1ccc(NC(=S)Nc2ccc(Br)cc2)cc1 | 0.1 | 0.8 | 89* | 16 | 0.48
CC(C)CC(NC(=O)C1CCCCC1)C(=O)NCc1ccccn1 (stereo unspecified) | 1 | 1.1 | -4 | -14 | 0.91
CCOC(=O)c1ccc(NC(=O)CC2C(=O)N(c3ccccc3)C(=O)N2CCCOC)cc1 (stereo unspecified) | 0.1 | 0.2 | 92* | 79* | -0.83
Cc1c(Cl)ccc2c1NC(=O)C21NC(CCC(N)=O)[C@H]2C(=O)N(c3ccc(Cl)cc3)C(=O)[C@H]21 (stereo partly specified) | 0.4 | 0.3 | 57* | 70* | 0.01
CCOC1(OCC)C(c2ccc(Cl)cc2)C(C#N)(C#N)C1(OCC)OCC (stereo unspecified) | 0.6 | 0.5 | 40 | 48 | -1.8
O=C(CSc1nnc(CNC(=O)c2cccs2)o1)Nc1ccc2c(c1)OCO2 | 0.8 | 0.5 | 16 | 49 | -0.24
COc1ccc(NS(=O)(=O)c2ccc(NS(=O)(=O)c3ccc(SC)cc3)cc2)c(OC)c1 | 0.8 | 0.2 | 20 | 83* | -0.87
O=C(CN(Cc1ccco1)S(=O)(=O)c1ccccc1)N/N=C/c1cccc(O)c1 | 0.8 | 0.7 | 16 | 30 | -1.1
COc1cccc(CSc2nc3sc(C)c(C)c3c(=O)n2Cc2ccco2)c1 | 0.4 | 0.2 | 56* | 78* | -0.63
CCOC(=O)c1cc2c(=O)n3cccc(C)c3nc2n(Cc2ccccc2Cl)c1=N | 1 | 0.9 | 0 | 13 | x
CCOC(=O)CNC(=O)CSc1nnc(Cn2cnc3ccccc32)n1C | 1.1 | 1 | -10 | -3 | -0.21
COc1ccccc1C(=O)Oc1ccc(C(C)(C)C)cc1 | 1 | 1 | -2 | -2 | 0.24
CCOC(=O)CSc1nnc(CSc2nc3sc4c(c3c(=O)[nH]2)CCC4)n1C | 0.9 | 0.8 | 6 | 17 | 1.4
CCC1/C(=N\O)CC(c2ccco2)NC1c1ccco1 (stereo unspecified) | 1 | 1 | 4 | -5 | 0.61
CCC(C)n1c(C)nc2c(c1=O)c1nc3ccccc3nc1n2-c1ccc2c(c1)OCCO2 (stereo unspecified) | 1.1 | 1 | -8 | -3 | x
Cc1cc(NC(=O)c2ccco2)ncc1NC(=O)Cc1ccccc1 | 1 | 0.9 | 2 | 10 | -0.89
CCCCNc1oc(-c2ccc(OC)cc2)nc1S(=O)(=O)c1ccccc1 | 0.5 | 0.8 | 54* | 18 | 0.65
O=C(NCc1ccccc1F)C1CCCN(C(=O)NC2CCCCC2)C1 (stereo unspecified) | 1 | 1 | -3 | -1 | 1.6
Cc1cccc(N2CCN(C(=O)Cn3cccc3)CC2)c1C | 0.2 | 0.9 | 79* | 6 | x
COC(=O)c1cn(NC(=O)c2ccc3c(c2)OCO3)c(=O)c2ccccc12 | 1 | 0.8 | 3 | 15 | -0.24
Fc1ccc(C[n+]2csc3ccccc32)cc1 | 0.6 | 0.4 | 42 | 60* | 0.44
Cc1cccc(NC(=O)c2cc(NC(=O)CCCC(=O)O)ccc2Cl)n1 | 1 | 1.3 | 1 | -33 | -0.28
